Bioassay records as filed in PubChem.
Only some compounds are listed: those with a hit (about 8.9% of all), similar ones and a draw of the others.
KB-V1 MDR tox: kills drug-selected multidrug resistant KB-V1 cells; KB-V1 MDR cells viability, CellTiter-Glo, 72 h; Potency, µM (highest dose often 46.1 µM), actives largely listed as cytotoxic; actives 3.4% (n = 400,000); AID 1347076; further: potency means the concentration at half of the fitted maximal effect; on the % scale 0 is the no-effect control and ±100 the full control effect; nearly all actives have a fitted effect of over 60% in size
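Cytotoxicity via CellTiter-Glo luminescence after 72 h compound exposure at 37 degrees C. Cells: drug-selected KB-V1 line, DMEM phenol-red free plus 10% FBS. Compounds tested at multiple concentrations; normalized data fitted to concentration-effect curves.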
SW480 rerep: inducers of DNA re-replication in SW480 colon cancer cells. SW480 DNA re-replication, Hoechst DNA content imaging, 48 h. Potency, µM (series often up to 46.1 µM), inactives show at the highest dose re-replication activation, most hits filed as activators. actives 1.8% (n = 340,000); further: potency means the concentration at half of the fitted maximal effect; % of control where 0% means no effect; nearly all actives have a fitted effect of over 55% in size
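Per well, 250 cells were exposed to pinned compound for 48 hr. Nuclear DNA was visualised with Hoechst (40 min, 37 C) and total object intensity recorded by fluorescence scanning.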
KB-3-1 tox: KB-3-1 parental cell cytotoxicity; KB-3-1 viability, CellTiter-Glo ATP luminescence, 72 h; Potency, µM (doses to about 46.1 µM), most hits filed as cytotoxic; actives 1.4% (n = 400,000); further: potency means the concentration at half of the fitted maximal effect; on the % scale 0 is the no-effect control and ±100 the full control effect; nearly all actives have a fitted effect of over 60% in size
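Cytotoxicity in the drug-sensitive parental line KB-3-1 was scored as loss of CellTiter-Glo luminescence following 72 h incubation with compound. Values come from curve fitting of normalized concentration-response data.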
DRD3 antagonist: D3 dopamine receptor (human) antagonism | P35462 | D3R cells, DiscoveRx beta-arrestin luminescence, antagonist mode; hits give low values | max response, negative = inhibition, % | actives 2.5% (n = 360,000) | AID 652054; in the data active means max response below about -50%; inconclusive means no clear call, values can overlap the other calls; further: on the % scale 0 is the no-effect control and ±100 the full control effect
Target sequence (P35462 whole entry, looked up): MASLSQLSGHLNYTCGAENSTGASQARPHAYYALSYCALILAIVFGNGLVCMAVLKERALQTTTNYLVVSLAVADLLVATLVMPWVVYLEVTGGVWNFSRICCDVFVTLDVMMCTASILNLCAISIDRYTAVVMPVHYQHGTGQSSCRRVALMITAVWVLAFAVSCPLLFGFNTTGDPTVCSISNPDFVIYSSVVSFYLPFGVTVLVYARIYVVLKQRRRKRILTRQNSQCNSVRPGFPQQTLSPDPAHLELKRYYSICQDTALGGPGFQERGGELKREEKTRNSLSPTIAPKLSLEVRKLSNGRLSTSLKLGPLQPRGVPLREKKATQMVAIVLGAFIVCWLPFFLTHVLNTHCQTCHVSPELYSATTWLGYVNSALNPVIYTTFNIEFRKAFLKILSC
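Cells expressing the human receptor were seeded at 1500 cells/well, incubated overnight at 37 degrees C in 5% CO2, then exposed to library compounds with dopamine controls for 90 minutes at 37 degrees C before luminescent detection.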
MCF10A rereplic: inducers of DNA re-replication in MCF 10A breast cells. MCF 10A DNA re-replication, Hoechst nuclear intensity, 48 h. Potency, µM (doses to about 46.1 µM), for inactives: at the highest dose activity, positive = re-replication, most hits filed as activators. actives 2.9% (n = 350,000). AID 624296; further: potency means the concentration at half of the fitted maximal effect; % of control where 0% means no effect; nearly all actives have a fitted effect of over 50% in size
DRD3 agonist: D3 dopamine receptor (human) agonism | P35462 | AID 652048 | max activation, % | actives 0.58% (n = 410,000) | D3R DiscoveRx beta-arrestin cells, luminescence, 90 min; in the data active means max activation above about 30%; further: 0% is about no effect
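Agonist-mode cell screen: cells plated at 1500/well and incubated overnight at 37 °C, then exposed to library compounds for 90 min at 37 °C. Detection reagent was added for 30–60 min at room temperature, and luminescence was read.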
An asterisk follows results filed as active; i = inactive; ? = inconclusive; / = no result given; [ ] = dose if it differs, or a comment. Unless noted, the call rests on the fitted dose curve; in most records, active means well fitted curve in the direction sought with a large enough effect; inconclusive means small, poorly fitted or top-dose-only effect, or another doubt; inactive means no such curve, though single readings can be large; an effect the other way counts as inactive or inconclusive.

SMILES	KB-V1 MDR tox	SW480 rerep	KB-3-1 tox	DRD3 antagonist	MCF10A rereplic	DRD3 agonist
Cc1ccc2nc(/C(C#N)=C/c3cn[nH]c3-c3ccc(F)cc3)[nH]c2c1	?	?	?	33	13µM*	-14
CC1Nc2ncnc(N3CCN(c4ccccc4)CC3)c2N(Cc2ccc(Cl)cc2)C1=O (centres undefined)	?	3%	i	-166*	10%	-81
C=C1C=C(C(F)F)n2ncc(C(=O)NCc3ccc(Cl)cc3)c2N1	i	/	i	/	/	/
O=c1cc(-c2ccccc2[N+](=O)[O-])oc2ccccc12	15µM*	?	i	-6	5.2µM*	-7
Cc1ccc2ncc(C(=O)NC(C)c3ccccc3)c(=O)n2c1 (centres undefined)	i	/	i	/	/	12
Cc1ccc(Cl)cc1NC(=O)c1cccc(OC(F)F)c1	18µM*	-4%	i	11	13%	-19
CC(C)(C)N1CC(c2nc3ccccc3n2Cc2ccc(Cl)cc2)CC1=O (centres undefined)	15µM*	0%	i	25	15%	3
COc1cc(/C=C/c2cc(C(F)(F)F)[nH]c(=O)n2)cc(OC)c1OC	i	21µM*	?	-21	?	-18
S=c1[nH]nc(-c2ccccc2)n1C1C=CCCC1 (centres undefined)	i	0%	i	-55*	19%	-3
O=C(CSc1n[nH]c(-c2ccc(F)cc2)n1)N1CCN(c2ccc(F)cc2)CC1	i	/	i	/	/	-22
COc1cccc(C(C)(O)c2nc(/C=C/c3ccccc3)cs2)c1 (centres undefined)	i	/	i	-61*	/	-13
CCCCCCN1CCN(C2CN(Cc3ccccc3)S(=O)(=O)C2)CC1 (centres undefined)	i	/	i	-94*	/	-15
O=C(Nc1nc(-c2ccc3c(c2)OCCO3)cs1)C1CC(=O)N(c2ccc3c(c2)OCCO3)C1 (centres undefined)	i	/	?	/	/	/
Cc1cccc(OCCn2c(NC(=O)c3ccco3)nc3ccccc32)c1	2.3µM*	?	?	-11	15%	-3
O=C(NCCc1ccc(Cl)cc1)c1ccc2nc(N3CCOCC3)sc2c1	i	4%	i	-7	21µM*	-3
O=C(c1[nH]c(C(F)(F)F)nc1-c1ccccc1)N1CCN(c2cccc(C(F)(F)F)n2)CC1	?	/	5.2µM*	-55*	/	-6
CN(C)S(=O)(=O)c1cccc(NC(=O)c2cccc(S(=O)(=O)N3CCCCC3)c2)c1	18µM*	7%	?	0	12%	2
O=C(/C=C/c1ccc(O)cc1)c1ccccc1	i	30%	i	18	?	-1
CCN1CCN(CC(O)COCC2COc3ccccc3O2)CC1 (centres undefined)	i	0%	i	-12	-10%	-4
O=C(COc1cccnc1[N+](=O)[O-])Nc1ccccc1Sc1ccccc1	13µM*	-8%	i	-6	13%	-7
Cc1c(Cl)c([N+](=O)[O-])nn1CC(=O)NC(C)c1ccccc1 (centres undefined)	i	-5%	i	-2	-6%	-2
CCc1cccc(CC)c1NC(=O)COC(=O)C1(c2ccc(Cl)cc2)CCCC1	4.6µM*	-9%	i	-14	15%	0
COc1ccc(S(=O)(=O)Nc2cccc3c2O[C@H](CN(C)S(=O)(=O)c2ccc(F)cc2)[C@H](C)CN([C@H](C)CO)C3=O)cc1	i	-8%	i	2	11%	-12
O=C(c1cccc([N+](=O)[O-])c1)N1CCN(c2cccc(Cl)c2)CC1	5.8µM*	?	18µM*	?	16µM*	1
COC(=O)C1=CN(c2ccc(C)cc2)C(N)=C(C#N)C1c1ccccc1F (centres undefined)	?	/	?	12	/	5
SMILES	KB-V1 MDR tox	SW480 rerep	KB-3-1 tox	DRD3 antagonist	MCF10A rereplic	DRD3 agonist
Oc1ccc(Br)cc1/C=N/N1CCCCC1	i	-14%	i	-12	12%	-11
O=C(Nc1ccc(OC(F)(F)F)cc1)Nc1cccnc1	i	-11%	i	8	14%	2
O=C1NCCc2c1[nH]c1ccc([N+](=O)[O-])cc21	0.92µM*	10%	1.6µM*	12	1%	0
C[n+]1c(-c2ccccc2)cc2c(=Cc3ccccc3)c3ccccc3n21	?	?	?	-27	21µM*	-9
CCOc1ccc(NC(=O)Nc2nnc(N3CCCCC3C)s2)cc1 (centres undefined)	i	/	i	/	/	2
COCCn1c(C)cc(O)c(C(c2ccccc2Cl)N2CCCCC2)c1=O (centres undefined)	i	/	i	/	/	-5
C=CCOC(=O)C1=C(C)NC(SC)=C(C#N)C1c1cccs1 (centres undefined)	6.5µM*	?	12µM*	0	?	0
O=c1cc(-c2ccccc2Cl)oc2c(NS(=O)(=O)c3cc(Cl)cc(Cl)c3O)ccc(O)c12	18µM*	20%	?	26	-32%	36*
O=C(CNC1CCCC1)Nc1ccc(N2CCCCCC2)cc1	?	6%	i	1	?	-11
COCCCNC(=S)N(Cc1ccccc1)Cc1ccccc1	18µM*	-5%	i	11	17%	-4
O=C1C(Cc2ccccc2)NC(=S)N1Cc1ccccc1 (centres undefined)	i	-7%	i	-8	7%	-3
COc1ccc(C2=NOC(C(=O)Nc3ccc(C(C)=O)cc3)C2)cc1OC (centres undefined)	15µM*	-8%	i	-7	17%	-3
CC(C)CCNC(=O)Cn1nc(N2CCN(c3ccccc3)CC2)ccc1=O	i	/	i	/	/	-1
COCCCn1c(=O)c2ccccc2n(CC(=O)NC2CCCCC2)c1=O	i	-6%	i	0	-5%	20
CC(C)c1ccc(-n2cccc2/C=C2/C(=N)N3C=CSC3=NC2=O)cc1	21µM*	?	?	20	23µM*	-1
COc1ccc(Cl)cc1N1C(=O)C2CCCN2C1c1sccc1C (centres undefined)	i	-6%	i	-63*	9%	-2
Cc1ccc(-c2cc3cccc[n+]3cc2-c2ccc(C)cc2)cc1	i	-11%	4.6µM*	-4	?	1
CN(C)c1ncc(S(=O)(=O)c2ccccc2)c(N)n1	i	1%	i	5	1%	1
